Screens (PubChem BioAssay)
CYP2C9 inhib = human CYP2C9 inhibition; P11712; CYP2C9 Supersomes, luciferin-H conversion, luminescence; inhibition, % at 5 µM; 96,000 tested, 20% active; AID 777;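 active = blocking of liver enzyme CYP2C9 beyond about 50% at 5 µM, limit read from the data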
sEH inhibitor = soluble epoxide hydrolase (human) inhibition; P34913; recombinant human sEH enzymatic activity assay; AID 707; 91,000 tested, 0.34% active; inhibition, % at 2 µM; in the data active = inhibition above about 80%
Target sequence (P34913 whole entry, looked up): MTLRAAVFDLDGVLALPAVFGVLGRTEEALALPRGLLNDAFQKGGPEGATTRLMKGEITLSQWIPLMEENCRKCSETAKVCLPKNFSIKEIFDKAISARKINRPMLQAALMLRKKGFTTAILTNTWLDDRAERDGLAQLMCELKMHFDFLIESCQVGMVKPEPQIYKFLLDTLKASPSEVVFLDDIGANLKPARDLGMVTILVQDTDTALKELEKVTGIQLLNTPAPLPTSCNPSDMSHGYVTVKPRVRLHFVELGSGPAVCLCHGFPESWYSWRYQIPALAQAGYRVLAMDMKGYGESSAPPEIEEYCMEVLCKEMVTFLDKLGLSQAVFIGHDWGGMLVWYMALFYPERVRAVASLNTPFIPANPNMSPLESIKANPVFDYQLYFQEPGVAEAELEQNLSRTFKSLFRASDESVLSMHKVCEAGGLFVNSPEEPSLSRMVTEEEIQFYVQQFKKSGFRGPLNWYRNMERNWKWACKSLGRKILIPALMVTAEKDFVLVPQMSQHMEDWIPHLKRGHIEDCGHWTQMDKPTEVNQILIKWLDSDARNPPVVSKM
CYP2C19 inhib = blocks human cytochrome P450 2C19; 96,000 tested, 21% active; CYP2C19 Supersomes, luciferin-H EGE luminescence, 30 min; inhibition, % at 5 µM; P33261;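 active = CYP2C19 inhibition above a set limit at 5 µM in the primary screen, cut at about 50% in these data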
sEH act = soluble epoxide hydrolase (human) activation; 91,000 tested, 0.04% active; activation, % at 2 µM; AID 717; P34913; purified human sEH enzymatic activity, activator screen; in the data active = activation above about 37%
CYP2C9 act = CYP2C9 (human) activation | P11712 | recombinant CYP2C9, luciferin-H conversion, luminescence; stronger effect = higher value; factor 1 = untreated enzyme, 0 = blocked | activation factor at 5 µM | 96,000 tested, 1.4% active | AID 1024;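 active = activation factor of 2 or more for CYP2C9 at a 5 µM dose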
CYP2C19 activ = cytochrome P450 2C19 (human) activation; activation factor at 5 µM; 96,000 tested, under 10 active; recombinant CYP2C19, luciferin-H EGE luminescence; stronger effect = higher value; 0 = fully inhibited enzyme, 1 = untreated enzyme; P33261;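 active = activation factor of at least 2 at 5 µM in the primary screen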
A number is an active result. The list is not random: actives were taken first. Their share in the collection is about 27%.

What do the screens show for `CCOC(=O)N1CCN(C(=O)CCCOc2ccccc2)CC1`?
CYP2C9 inhib: inactive; sEH inhibitor: inactive; CYP2C19 inhib: inactive; sEH act: inactive; CYP2C9 act: inactive; CYP2C19 activ: inactive

How did Cc1cccc(C)c1OCCCCCNCCO do in these assays?
CYP2C9 inhib: inactive; sEH inhibitor: inactive; CYP2C19 inhib: inactive; sEH act: inactive; CYP2C9 act: inactive; CYP2C19 activ: inactive

How did CC(=O)CCc1c(C)c2cc(C)ccc2[nH]c1=O do in these assays?
CYP2C9 inhib: inactive; sEH inhibitor: inactive; CYP2C19 inhib: inactive; sEH act: inactive; CYP2C9 act: inactive; CYP2C19 activ: inactive

What do the screens show for `CC(C(=O)NC(=O)NC1CCCCC1)N1CCN(c2ccccn2)CC1` (stereo not given)?
CYP2C9 inhib: 57; sEH inhibitor: inactive; CYP2C19 inhib: inactive; sEH act: inactive; CYP2C9 act: inactive; CYP2C19 activ: inactive

How did COc1ccc(-c2c(C(=O)O)nc3ccccc3c2C(=O)O)cc1 do in these assays?
CYP2C9 inhib: inactive; sEH inhibitor: inactive; CYP2C19 inhib: inactive; sEH act: inactive; CYP2C9 act: inactive; CYP2C19 activ: inactive

What do the screens show for `CC(=O)C1=C(C)OC(N)=C(C#N)C1c1cc2cc(C)c(C)cc2nc1Cl` (stereo not given)?
CYP2C9 inhib: inactive; sEH inhibitor: inactive; CYP2C19 inhib: 87; sEH act: inactive; CYP2C9 act: inactive; CYP2C19 activ: inactive

Results for CCOC(=O)c1cncc(NC(=O)c2ccccc2)c1 ?
CYP2C9 inhib: inactive; sEH inhibitor: inactive; CYP2C19 inhib: inactive; sEH act: inactive; CYP2C9 act: inactive; CYP2C19 activ: inactive

How did COc1ccccc1OCC(=O)Nc1oc(-c2ccccc2)c(-c2ccccc2)c1C#N do in these assays?
CYP2C9 inhib: 85.3; sEH inhibitor: inactive; CYP2C19 inhib: inactive; sEH act: inactive; CYP2C9 act: inactive; CYP2C19 activ: inactive

How did CCOc1ccc(OCC)c(NC(=O)C2CCN(S(=O)(=O)c3cccnc3)CC2)c1 do in these assays?
CYP2C9 inhib: inactive; sEH inhibitor: inactive; CYP2C19 inhib: 54.6; sEH act: inactive; CYP2C9 act: inactive; CYP2C19 activ: inactive

Results for Cn1c(=O)n(CC(=O)NC2CCCCC2)c(=O)c2ccccc21 ?
CYP2C9 inhib: inactive; CYP2C19 inhib: inactive; CYP2C9 act: inactive; CYP2C19 activ: inactive

How did Cc1cc(C)n(-c2nc3nonc3nc2Nc2cccc(C)c2C)n1 do in these assays?
CYP2C9 inhib: inactive; sEH inhibitor: inactive; CYP2C19 inhib: inactive; sEH act: inactive; CYP2C9 act: inactive; CYP2C19 activ: inactive

How did COc1ccc(NC(=O)CCCSc2nc(-c3ccco3)cc(C(F)(F)F)n2)cc1OC do in these assays?
sEH inhibitor: inactive; sEH act: inactive

How did CC(=O)Nc1ccc(N2C(C(C)=O)=NN(c3ccc(Cl)cc3)C2c2sccc2C)cc1 (stereo not given) do in these assays?
sEH inhibitor: inactive; sEH act: inactive

What do the screens show for `Cc1ccc(-c2cc(C(=O)N/N=C/c3c(C)nn(-c4ccccc4)c3C)[nH]n2)cc1`?
CYP2C9 inhib: inactive; sEH inhibitor: inactive; CYP2C19 inhib: inactive; sEH act: inactive; CYP2C9 act: inactive; CYP2C19 activ: inactive

What do the screens show for `Oc1ccc(N2CCN(C(=S)NCCc3ccccc3)CC2)cc1`?
CYP2C9 inhib: inactive; sEH inhibitor: inactive; CYP2C19 inhib: 51; sEH act: inactive; CYP2C9 act: inactive; CYP2C19 activ: inactive

What do the screens show for `CCOC(=O)C(=CNc1cc(C)nn1-c1ccc(Cl)cc1)C(=O)OCC`?
CYP2C9 inhib: 77; sEH inhibitor: inactive; CYP2C19 inhib: 71; sEH act: inactive; CYP2C9 act: inactive; CYP2C19 activ: inactive

What do the screens show for `COc1ccc(/C=N/Nc2nccnc2Cl)cc1`?
CYP2C9 inhib: inactive; sEH inhibitor: inactive; CYP2C19 inhib: 77; sEH act: inactive; CYP2C9 act: inactive; CYP2C19 activ: inactive

Results for CC1=CC(C)=Nc2ccc(C)cc2N1 ?
CYP2C9 inhib: inactive; sEH inhibitor: inactive; CYP2C19 inhib: inactive; sEH act: inactive; CYP2C9 act: inactive; CYP2C19 activ: inactive

How did Cc1cc(N2CCN(C3CCCC3)CC2)n2ncc(-c3ccccc3)c2n1 do in these assays?
CYP2C9 inhib: 76; CYP2C19 inhib: 72; CYP2C9 act: inactive; CYP2C19 activ: inactive

How did CC12CC(c3ccccc3O1)N(C(=O)c1ccco1)C(=O)N2c1ccccc1 (stereo not given) do in these assays?
CYP2C9 inhib: inactive; CYP2C19 inhib: inactive; CYP2C9 act: inactive; CYP2C19 activ: inactive

Results for Nc1c(Br)cc(Br)c(N2CCCC2=O)c1Br ?
CYP2C9 inhib: inactive; CYP2C19 inhib: 54; CYP2C9 act: 4.3; CYP2C19 activ: inactive

Results for COc1cccc(C(=O)CN2C(=O)C(C)(C)Oc3ccc(C(=O)N4CCCCCC4)cc32)c1 ?
CYP2C9 inhib: 66.9; CYP2C19 inhib: inactive; CYP2C9 act: inactive; CYP2C19 activ: inactive

What do the screens show for `COc1ccc(NC(=O)OC(CN2CCCCC2)C(F)(F)F)cc1` (stereo not given)?
CYP2C9 inhib: 64; sEH inhibitor: inactive; CYP2C19 inhib: inactive; sEH act: inactive; CYP2C9 act: inactive; CYP2C19 activ: inactive

What do the screens show for `O=C1CC(N2CCN(c3ccc(S(=O)(=O)N4CCOCC4)cc3)CC2)C(=O)N1Cc1ccccc1` (stereo not given)?
CYP2C9 inhib: inactive; sEH inhibitor: inactive; CYP2C19 inhib: inactive; sEH act: inactive; CYP2C9 act: inactive; CYP2C19 activ: inactive

How did COC(=O)C1=C(C)NC(=O)C1(NC(=O)c1cccnc1)C(F)(F)F (stereo not given) do in these assays?
sEH inhibitor: inactive; sEH act: inactive

Results for Cc1ccc(OCC(=O)Nc2oc(-c3ccccc3)c(-c3ccccc3)c2C#N)cc1 ?
sEH inhibitor: inactive; sEH act: inactive

How did CCOc1ccccc1NC(=O)COn1nnc2ccccc21 do in these assays?
CYP2C9 inhib: inactive; sEH inhibitor: inactive; CYP2C19 inhib: 91.6; sEH act: inactive; CYP2C9 act: 2.2; CYP2C19 activ: inactive

What do the screens show for `CCOC(=O)c1csc(NC(=O)c2ccccc2)n1`?
CYP2C9 inhib: inactive; CYP2C19 inhib: 74; CYP2C9 act: inactive; CYP2C19 activ: inactive

Results for CCOc1cc(/C=C2\C(=O)N(c3ccc(C(N)=O)cc3)N=C2C)ccc1OC(=O)c1cccs1 ?
CYP2C9 inhib: inactive; sEH inhibitor: inactive; CYP2C19 inhib: 67; sEH act: inactive; CYP2C9 act: inactive; CYP2C19 activ: inactive

How did CC(C)NS(=O)(=O)c1ccc(CCC(=O)O)cc1 do in these assays?
CYP2C9 inhib: inactive; sEH inhibitor: inactive; CYP2C19 inhib: inactive; sEH act: inactive; CYP2C9 act: inactive; CYP2C19 activ: inactive

What do the screens show for `COc1ccc2[nH]c(=O)c(CN(CCO)S(=O)(=O)c3c(C)ccc4nsnc34)cc2c1`?
CYP2C9 inhib: inactive; sEH inhibitor: inactive; CYP2C19 inhib: inactive; sEH act: inactive; CYP2C9 act: inactive; CYP2C19 activ: inactive

Results for COCc1cc(=O)[nH]c2cc(NC(=O)C3CC3)c(C)cc12 ?
CYP2C9 inhib: inactive; sEH inhibitor: inactive; CYP2C19 inhib: inactive; sEH act: inactive; CYP2C9 act: inactive; CYP2C19 activ: inactive

Results for Cc1nc(SCC(=O)NC2CCCC2)[nH]c(=O)c1Cc1ccccc1 ?
CYP2C9 inhib: inactive; sEH inhibitor: inactive; CYP2C19 inhib: inactive; sEH act: inactive; CYP2C9 act: inactive; CYP2C19 activ: inactive

What do the screens show for `CC(C)CCn1c(N2CCN(Cc3ccccc3)CC2)nc2c1c(=O)[nH]c(=O)n2C`?
CYP2C9 inhib: 76; sEH inhibitor: inactive; CYP2C19 inhib: 77; sEH act: inactive; CYP2C9 act: inactive; CYP2C19 activ: inactive
